Source: ChEMBL document CHEMBL4513216, “Probing the Open Global Health Chemical Diversity Library for Multistage-Active Starting Points for Next-Generation Antimalarials” (ACS Infect Dis, 2020)
Screen size: about 69,000 compounds; about 8,600 (12%) showed an effect of 50% or more. The entries come from a sample that favours strong results as a whole.

Test system: Plasmodium berghei
Test: Screen against P. berghei liver stage (PbLuc), transformed with Luciferase, at 10uM
Type: functional, HepG2
Settings: tested at 10 uM

SMILES	INHIBITION
CC1CN(Cc2cccc(CN)c2)CCO1 (stereo not given)	59.1%
CCc1cnccc1C(=O)NC1CCN(Cc2ccccc2F)CC1	23.1%
CC(CN1CCOCC1)n1cncc1-c1ccc2c(c1)CCCN2C (stereo not given)	-16%
Cc1ncsc1-c1nnc(C2CCN(Cc3ccccc3F)CC2)o1	59%
CC1(c2ncc(CN3CCSCC3)cn2)CCCCO1 (stereo not given)	40.95%
Cc1ccccc1C(=O)Nc1cnn(CCN2CCOCC2)c1	-21.3%
O=C(N1CCOCC1)[C@@]12CCO[C@@H]1CCN(C1CCOCC1)C2	38.5%
Cc1nn(C)c(C)c1C(=O)NCc1ccnc(OCC(F)(F)F)c1	13.765%
CCn1nc(C)c2ncnc(NCCN3CCOCC3)c21	21.7%
Cc1ccc(CN2CCC3(CC2)C(=O)Nc2ccccc23)s1	23.5%
O=S(=O)(NCc1ccc(S(=O)(=O)N2CCCC2)s1)c1ccc(F)cc1Cl	18.3%
Cc1nn(C)c2nc(N(C)CCN(C)C3CCCC3)sc12	39.9%
CN(C)c1ncc2c(O)nc(C3CCNCC3)cc2n1	-9.51%
O=c1c(-c2ccnc(NC3CCCCC3)n2)cnc2sc(Cl)cn12	29.3%
CCSc1cncc(NCc2ccc(N3CCNC(=O)C3)cc2)n1	82.2%
Oc1ccc(-c2c(-c3ccccc3)ncn2C2CCNC2)cc1 (stereo not given)	54.5%
Cc1nc(NCC2CC2)nc2c1COCC21CCN(S(=O)(=O)C2CC2)C1 (stereo not given)	66%
CCc1cnc(CN(C)C2CCN(CCS(C)(=O)=O)C2)o1 (stereo not given)	36.8%
CSC1(CNC(=O)NC(C)c2ccc(F)cc2)CCOCC1 (stereo not given)	16.5%
Cc1cnc(C(=O)N2CCOCC2c2ccccc2)cn1 (stereo not given)	43.6%
O=C1NC(C(=O)NCc2cccnc2Oc2ccc(F)cc2F)CO1 (stereo not given)	9.52%
CCS(=O)(=O)CCNC1CCN(c2nc3ccc(Cl)cc3s2)CC1	85.2%

SMILES	INHIBITION
CC(=O)c1ccc(F)cc1-c1cc(NCCO)nc2[nH]ccc12	-110%
CC1(C)CC(n2cc3nc(N)[nH]cc-3c2=O)CC(C)(C)N1	3.47%
OC(COc1ccc(F)cc1)CN1CCC(Cn2cccn2)CC1 (stereo not given)	22.9%
O=C(CCCOc1cccc(F)c1)N1CCCC(n2cncn2)C1 (stereo not given)	-49.5%
c1ccc(Cn2ccnc2CN2CCCC2c2noc(C3CC3)n2)cc1 (stereo not given)	18.6%
Cn1nnnc1SC1CCCN(c2cccc(F)c2)C1=O (stereo not given)	-12.4%
CC(C)n1[nH]c(=O)c2c1NC(=O)CC2c1cccc(O)c1 (stereo not given)	-47%
CCc1noc(C(C)N2CCC(N3CCCCC3)CC2)n1 (stereo not given)	44.1%
CCc1cnc(N)nc1NCCCn1cc(Cl)cn1	64.1%
CC(O)CN1CCN(C(=O)c2cccc3[nH]ncc23)CC1 (stereo not given)	-31.8%
COc1ccc(CN(C)[C@@H]2CN(C(=O)c3cccn3C)C[C@H]2O)cc1	32.8%
Cc1ccc(N2CCN(C(=O)C3CN(C)C(=O)N3)CC2=O)cc1 (stereo not given)	17.8%
Cn1ccc(C(=O)N2CCC(Cc3cccc4ncccc34)C2)n1 (stereo not given)	23.4%
Cc1nc2c(c(=O)n1C)CCN(Cc1cc3ccccc3[nH]1)CC2	60.4%
CCNC(=O)NCc1nn(CCN2CCCC2)c(=O)c2ccccc12	47.7%
COc1ccc(O[C@H]2COCCN(C(=O)c3ccno3)C2)cc1	-11.1%
COCCC(=O)N1CC2(CCN(Cc3ccoc3)C2)C1	54.6%
Cc1ccc(N2CCO[C@H]3CN(Cc4cccs4)C[C@H]32)nn1	88.2%
CN(C)c1ccc2c(c1)CN(C(=O)c1ccnnc1)C2c1cnco1 (stereo not given)	-0.554%
COc1ccccc1-c1csc(NC(=O)N2CCN(C)CC2C)n1 (stereo not given)	-9.08%
CN(Cc1nc2c(cnn2C)c(=O)[nH]1)Cc1ccco1	-5.07%
O=c1[nH]c(NCc2cccc(-c3ccccc3)c2)nc2c1CCNC2	21.9%

SMILES	INHIBITION
CC(=O)N1CCCC1c1nnn2cc(Nc3ccccc3)ccc12 (stereo not given)	2.41%
CCn1cc2c(n1)CN(Cc1ccc(C)o1)CC2COCC1CC1 (stereo not given)	63.7%
CCCn1cc(CN2CCOCC2c2[nH]ncc2C)cn1 (stereo not given)	6.2%
Cc1cc(C(=O)N[C@H]2CN(CCO)C[C@@H]2C2CC2)sc1C	44%
Cn1cccc1CN1CCC2(CC1)CN(c1ccccc1)C(=O)CO2	-19.5%
O=C(Nc1ccccc1)C1=NOC2(CCCN(C(=O)N3CCCC3)C2)C1 (stereo not given)	-8.28%
c1csc(N2CCN(c3ncnc4sccc34)CC2)n1	38.5%
COc1cc(NC(=O)C2CC(=O)N(c3cccc(F)c3)C2)ncn1 (stereo not given)	6.34%
CC(CO)Nc1ccc(-c2nc(Cc3ccc(F)cc3)no2)cn1 (stereo not given)	-37.6%
COc1c(C2CCCN2CC(=O)N(C)c2nccs2)c(C)nn1C (stereo not given)	8.7%
COc1ccc(F)c(CN2CCC(c3cc(O)nc(C)n3)C2)c1 (stereo not given)	50.6%
CCOc1ccc(CNC(C)c2c(C)nn(C)c2C)cc1 (stereo not given)	-88.5%
O=C(CN1CCOC(CNc2cccnn2)C1)N1CCCCC1 (stereo not given)	-55.4%
c1csc(CN2CCO[C@@H]3CN(C4CCOCC4)C[C@@H]3C2)c1	64.4%
Fc1cccc(CN2C[C@@H]3CN(Cc4ccccn4)C[C@@H]3C2)c1	18.6%
CN1Cc2ccccc2CC2(CCN(C(=O)[C@H]3CCCO3)CC2)C1=O	59.3%
CCOCc1nc(N2CCOCC2)sc1C(=O)NCCCc1ccco1	24.5%
CCC(=O)Nc1ccc(N2CCC(OC)CC2)c(C(F)(F)F)c1	45.1%
COCC(=O)N1CC[C@]2(O)CCN(Cc3ccsc3)C[C@@H]2C1	10.5%
CCSc1nsc(NC(=O)COc2ccc3c(c2)OCO3)n1	49.4%
CC1CN(CCOc2ccccc2C#N)CCN1Cc1nccn1C (stereo not given)	14.1%
Cc1ccc(CN(C)c2cc(N3CCCC3CO)ncn2)s1 (stereo not given)	-21.4%

SMILES	INHIBITION
Fc1ccc(-c2noc([C@@H]3Cc4nc[nH]c4CN3)n2)cc1	-9.26%
CN(C)C(=O)c1ccc2c(c1)nc(N1CC[C@H](O)C1)n2C	51.8%
Fc1ccc(OCCCN2CCCC(Cn3cncn3)C2)cc1 (stereo not given)	5.9%
Cc1cnn(C2CCCN(C(=O)c3ccc(N4CCCC4)nc3)C2)c1 (stereo not given)	19.6%
CNC(=O)C1(CCCc2ccncc2)CCN1 (stereo not given)	-4.82%
COc1ccc2oc(-c3cn(C)nc3C)c(O)c(=O)c2c1	8.49%
COC(=O)c1cc(C(=O)N2CCCCC2C)n(-c2ccccc2)n1 (stereo not given)	13.4%
CNS(=O)(=O)c1cccc(CNc2ncccn2)c1	50.5%
CC(=O)Nc1ccc(C(=O)N2CCSCC2c2ccc(C)o2)cc1 (stereo not given)	-14.3%
CC(=O)N1CCC(Cc2cnc(-c3c(C)n[nH]c3C)cn2)CC1	1.5%
COCCN1CCN(CC(O)c2ccc(OC(F)(F)F)cc2)CC1 (stereo not given)	-24.2%
CCC(Nc1ccc(Oc2ccc(C#N)cc2OC)cc1)C(N)=O (stereo not given)	73.1%
COc1ccc2c(OCC(=O)NCC(F)(F)F)ccnc2c1	-121%
CC(C)CN1C(=O)C2(CCN(Cc3nccs3)C2)c2ccccc21 (stereo not given)	81.8%
CC(=O)N1CCN(C(=O)c2ccc(Sc3ccccn3)cc2)CC1	14.4%
c1ccc(-c2cc(CNCCN3CCOCC3)c3nnnn3c2)cc1	5.11%
COc1cccnc1-c1ccc(F)c2c1OC(CN)C2 (stereo not given)	-66.7%
COc1ccnc(N2CCC3(CCCN(CC4CC4)C3=O)C2)n1 (stereo not given)	30.3%
CCCS(=O)(=O)N1CCN(c2cc(-n3nc(C)cc3C)nc(C)n2)CC1	0.139%
CCOC[C@H]1CC[C@H]2[C@H](CCN2S(=O)(=O)Cc2ccccc2)O1	12.1%
Cc1nc(CN2CCN(C(=O)c3ccc(=O)n(C)c3)CC2)cs1	-15.9%
Cc1noc(C)c1CN1CCO[C@H]2CN(Cc3nccn3C)C[C@H]21	0.72%

SMILES	INHIBITION
COc1ccc2nc(C3CC3)cc(C(=O)NCC(=O)N(C)C)c2c1	13.9%
CCCSCC(=O)N1CCCC(c2nccn2Cc2ccncc2)C1 (stereo not given)	25%
CC(CNc1nccc(C(C)C)n1)Oc1cccnc1 (stereo not given)	24.3%
CC(C)c1nc(-c2cc(C(=O)NCCN(C)C)c3ccccn23)cs1	-2.41%
CCN1CCC(c2nc3ccc(NC4CCC4)cn3n2)CC1	46.6%
CN(CC(=O)Nc1ccc(Br)cn1)C(=O)C(C)(C)C	-17.6%
Cc1ccc(C(=O)N2CCn3cnc(COCC4CC4)c3C2)cn1	45.2%
Cc1ccsc1CNC(=O)N(C)Cc1cnn(C)c1	-14.86%
c1cncc(-c2noc(CN3CCc4cncnc4C3)n2)c1	22.683%
Cc1ncsc1CN1CC[C@H]2OCC[C@@]2(C(=O)NC(C)C)C1	11.1%
FC(F)(F)c1cc(C2CCCN(c3ncccn3)C2)n2ccnc2n1 (stereo not given)	7.43%
Cc1csc(N2CCCN(C(=O)C(C)n3cncn3)CC2)n1 (stereo not given)	17.4%
CN1CCOC(CNCc2ccccc2OCc2ccccn2)C1 (stereo not given)	-10.193%
Cc1c(CNCc2nn(-c3ccccc3)c3c2CCC3)cc(C#N)n1C	63.6%
CN(C)C1CCCN(C(=O)CCc2csc(N)n2)CC1 (stereo not given)	33.9%
COCCn1cc2c(n1)C(CNS(C)(=O)=O)OCC2 (stereo not given)	-31%
CN1CCN(C(CNC(=O)c2ccc(Cl)cc2F)c2cccs2)CC1 (stereo not given)	66.7%
CCc1nnc(C(C)N2CCc3cncnc3C2)o1 (stereo not given)	2.43%
CCC(CC)NCC(C)Oc1cccnc1 (stereo not given)	54.6%
Cn1nc(N2CCCC(C(=O)Nc3nc4ccccc4[nH]3)C2)ccc1=O (stereo not given)	51%
Cc1cccc(NC(=O)c2ccc(OCc3nnnn3C)cc2)n1	-83.3%
CCc1n[nH]c(=O)c(C(=O)N2CCSC(C)(C)C2)c1CC	18.7%
